# FAS-TE inh – FAS thioesterase (human) inhibition. 0.67% of 360,000 active. AID 602261. recombinant FAS-TE, OMFH fluorogenic substrate, fluorescence endpoint. inhibition, % at 15 µM;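 active means compounds whose normalised, plate-corrected inhibition of enzyme fluorescence in the single-dose primary screen is 50% or more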
# sPLA2-III inh – Inhibits HGIII-sPLA2 liposome hydrolysis, primary screen | 0.56% of 370,000 active | QFRET BODIPY PC-A2 liposome hydrolysis, fluorescence | inhibition, % at 12.2 µM;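 active means inhibition above mean plus 3 SD of compounds lying within the high and low control bounds, cut at about 19% in these data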
# Target sequence (Q9NZ20 whole entry, looked up): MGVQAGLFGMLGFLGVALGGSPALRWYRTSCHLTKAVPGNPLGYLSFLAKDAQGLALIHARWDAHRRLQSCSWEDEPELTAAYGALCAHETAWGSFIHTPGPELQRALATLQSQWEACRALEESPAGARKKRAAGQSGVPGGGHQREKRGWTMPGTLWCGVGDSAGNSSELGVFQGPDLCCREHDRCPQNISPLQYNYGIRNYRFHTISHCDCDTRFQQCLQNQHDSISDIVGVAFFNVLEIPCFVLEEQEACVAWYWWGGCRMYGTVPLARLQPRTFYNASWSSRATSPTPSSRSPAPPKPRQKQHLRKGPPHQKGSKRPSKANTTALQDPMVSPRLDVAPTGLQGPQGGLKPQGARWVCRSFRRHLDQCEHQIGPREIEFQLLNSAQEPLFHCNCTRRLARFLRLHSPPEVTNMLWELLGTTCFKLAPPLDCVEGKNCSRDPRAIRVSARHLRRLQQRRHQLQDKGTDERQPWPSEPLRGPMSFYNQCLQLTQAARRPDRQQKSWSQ
# NR3A LBD binder – NR3A (human) ligand-binding domain modulation. NR3A LBD differential scanning fluorimetry, Tm shift; 0% = protein alone, 100% = glycine-bound protein. Tm shift relative to glycine control, % at 25 µM. 2.5% of 340,000 active;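 active means melting temperature shift of at least 10% of the positive control shift, at one fixed dose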
# ADAM17 inh – inhibits human ADAM17. P78536. recombinant ADAM17, EDANS/DABCYL FRET peptide cleavage. inhibition, % at 6.95 µM. 0.83% of 370,000 active. AID 720648;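 active means inhibition above the mean of compounds lying between control limits plus 3 SD, set per campaign, cut at about 8.5% in these data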
# ADAM10 inh – inhibits human ADAM10 | inhibition, % at 7 µM | O14672 | 0.62% of 370,000 active | recombinant ADAM10, EDANS/DABCYL FRET peptide cleavage, 3 h;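 active means inhibition above a per-campaign cutoff equal to the mean of compounds falling between control-based bounds plus 3 SD, cut at about 20% in these data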
# ADAM10 confirm – human ADAM10 inhibition, confirmation. shares compounds with ADAM10 inh. ADAM10 QFRET peptide cleavage, EDANS fluorescence. inhibition, % at 6.95 µM. 1% of 2,100 active. AID 743208;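 active means inhibition above about 20% chosen separately for each screening run, limit read from the data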
# ADAM17 counter – inhibits human ADAM17 in ADAM10 exosite counter-screen | 0.5% of 2,100 active | ADAM17 QFRET peptide cleavage, EDANS fluorescence | shares compounds with ADAM10 inh | inhibition, % at 6.95 µM | AID 743214;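 active means mean triplicate inhibition above the solvent-only control wells' mean plus 3 SD, cut at about 12% in these data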
# Numbers stand for hits; – = inactive; · = not tested or not shown. Most compounds without a hit are left out; they make up all but 4.3% or so of the library.
SMILES,FAS-TE inh,sPLA2-III inh,NR3A LBD binder,ADAM17 inh,ADAM10 inh,ADAM10 confirm,ADAM17 counter
NC(=O)c1ncn([C@@H]2O[C@H](C(=O)N[C@H](Cc3c[nH]c4ccccc34)C(=O)N3CCN(C(=O)N4CCOCC4)CC3)[C@@H](O)[C@H]2O)n1,·,–,·,–,–,·,·
COC(=O)c1ccc(NC(=S)NCCc2ccc(OC)cc2)cc1,–,–,–,–,–,·,·
Cc1ccc(C)c(OCC(=O)Nc2ccc3c(c2)OCO3)c1C,–,–,–,–,20,–,–
O=C(Nc1ccc(N2CCCC2)cc1)c1ccc(Br)cc1,–,–,–,–,24.9,–,–
COc1cccc(C(C)(O)c2nc(-c3ccc(C)c(C)c3)cs2)c1 (configuration not stated),–,–,·,–,21,–,–
NC(=NCc1ccccc1)NC(=O)OCc1ccccc1,·,–,·,–,–,·,·
OC(c1ccc(Cl)c(F)c1)c1ncc(-c2ccc(Cl)cc2)[nH]1 (configuration not stated),–,–,·,–,20.0,–,–
C[C@H]1/C=C/CC(=O)N[C@@H](c2ccccc2)[C@@H](C)/C=C/CC(=O)N[C@H]1c1ccccc1,·,–,·,–,–,·,·
O=C(Cc1ccc(F)cc1)Nc1nccs1,–,–,–,–,–,·,·
O=C(Nc1ccccc1)c1nc[nH]c1C(=O)NCc1ccccc1,–,–,–,–,24.1,–,–
CCCCOc1cccc(C(=O)Nc2ccc(S(=O)(=O)Nc3nnc(CC)s3)cc2)c1,–,–,–,–,21,–,–
COc1ccccc1N1CCN(C(=O)c2ccc3nc(-c4ccco4)c(-c4ccco4)nc3c2)CC1,–,–,–,–,–,·,·
O=C(Nc1cccc(C(F)(F)F)c1)C1Cc2c(-c3ccccc3)ccnc2O1 (configuration not stated),–,–,·,–,22,–,–
OC(c1cccc(F)c1)c1ncc(-c2ccc(Oc3ccccc3)cc2)[nH]1 (configuration not stated),–,–,·,–,23.4,–,–
CCOC(=O)c1ccc(N2C(=O)c3n[nH]c(-c4ccco4)c3C2c2ccc([N+](=O)[O-])cc2)cc1 (configuration not stated),–,–,26.7,–,23.2,–,–
Nc1[nH]c(C(=O)c2ccccc2)c(-c2ccccc2[N+](=O)[O-])c1C(=O)NCCc1c[nH]c2ccccc12,·,–,·,12,25,–,–
CCCc1ccc(Oc2cn[nH]c2-c2ccc(O)c(C)c2O)cc1,–,–,–,14,32,–,–
CCCN1CCC(N2CCN(c3cccc(C(F)(F)F)c3)CC2)CC1,–,–,–,–,–,·,·
O=C1NC[C@H](c2ccccc2)OC(=O)[C@@H](Cc2ccc(F)cc2)CC/C=C/C[C@@H]1CC(=O)N(CCO)Cc1ccccc1,–,–,–,–,22.9,–,–
CC(C)Oc1ccc(Cl)cc1Nc1nc(NCCO)nc(N2CCCC2)n1,–,–,–,–,21.4,–,–
COc1ccccc1NC(=O)COC(=O)c1ccc2c(c1)OCCO2,–,–,–,–,–,·,·
CC(C)NC(=O)c1c(CSc2ccccc2)noc1C(=O)NCc1ccccc1,–,–,–,–,80.6,–,–
O=C(CSc1nc2ccccc2[nH]1)Nc1ccc2c(c1)CCC2,–,–,–,–,20,–,–
O=C(Nc1ccccc1N1CCCC1)c1ccccc1Cl,–,–,–,–,23.0,–,–
CC(=O)c1ccc(NC(=O)COC(=O)c2ccccc2N=Nc2ccc(N(C)C)cc2)cc1,–,–,–,–,21.6,–,–
SMILES,FAS-TE inh,sPLA2-III inh,NR3A LBD binder,ADAM17 inh,ADAM10 inh,ADAM10 confirm,ADAM17 counter
CC(=O)c1cccc(NC(=O)CCC(=O)c2ccc(F)cc2)c1,–,–,–,–,–,·,·
CN(Cc1ccccc1)C(=O)c1[nH]cnc1C(=O)N[C@@H](Cc1ccccc1)C(=O)OC(C)(C)C,–,–,–,–,22.9,–,–
CCOc1ccc(N2C(=O)/C(=C/c3cc(OC)c(OC)c(OC)c3)N(CC(=O)OC)C2=S)cc1,–,–,–,–,20,–,–
COc1cccc(/C=C2\N=C(SC)SC2=O)c1OC,–,–,–,–,–,·,·
COc1ccc(CN2C[C@]3(C=C4CCCCC4n4c(=O)n(-c5ccccc5)c(=O)n43)N=C2NC(=O)c2ccccc2)c(OC)c1 (some centres not stated),·,–,·,–,31.9,–,–
COC(=O)C1CN(Cc2cn(CCOC(C)=O)nn2)CCS(=O)(=O)N1Cc1ccc(Cl)cc1 (configuration not stated),·,–,·,–,–,·,·
Cc1oc(-c2ccccc2)cc1C(=O)Nc1ccc(N(C)C)cc1,–,–,–,–,21.8,–,–
CCCC(=O)Nc1ccc(-c2csc(NNC(C)=O)n2)cc1,–,–,–,–,–,·,·
COc1ccc(Cn2ccc3ccc(-c4ccc5ccn(Cc6cccc(F)c6)c5c4)cc32)cc1,·,–,·,–,–,·,·
O=C(COC(=O)c1cc(-c2cccs2)nn1-c1ccccc1)Nc1ccc(Cl)c([N+](=O)[O-])c1,–,–,–,–,20.8,–,–
COc1cc(NC(=O)C2CCN(S(=O)(=O)c3cccc4nonc34)CC2)cc(OC)c1,–,–,–,–,23.2,–,–
Cc1ccc2nc(N/N=C/c3ccccc3C#N)nc(-c3ccccc3)c2c1,–,·,–,·,·,·,·
CN(C)C(=O)c1ccc(NC(=O)COC(=O)/C=C/c2cccs2)cc1,–,–,–,–,–,·,·
Cc1ccsc1/C=N/n1c(-c2cc(-c3ccccc3)n[nH]2)n[nH]c1=S,–,–,–,–,–,·,·
C=CCC[C@@H](Cc1ccc(F)cc1)C(=O)OCCNC(=O)[C@@H](CC=C)CC(=O)N(CCO)Cc1ccccc1,–,–,–,–,–,·,·
CC(C)C[C@H]1COc2cc(Br)ccc2S(=O)(=O)N1Cc1cn(Cc2ccco2)nn1,·,–,·,–,–,·,·
CCSc1nc2c(c(=O)[nH]c(=O)n2C)n1C/C=C(/C)Cl,–,–,–,–,20,–,–
CN1C(=O)Cc2cc(S(=O)(=O)Nc3ccc(N4CCOCC4)cc3)ccc21,–,–,–,–,28,–,–
COc1ccc(NC(=S)NC23CN4CN(CN(C4)C2)C3)cc1,–,–,–,–,82.5,–,–
O=C(Nc1ccccc1Oc1ccccc1)NC1CCCCN(Cc2cccc(Cl)c2)C1=O (configuration not stated),·,–,·,–,–,·,·
C[C@@H]1CN([C@H](C)CO)C(=O)c2cc(NC(=O)Nc3ccc(F)cc3)ccc2O[C@H]1CN(C)C(=O)Nc1ccc(C(F)(F)F)cc1,–,·,–,·,·,·,·
COc1ccc(S[C@]2(C(=O)N3CCN(C(C)=O)CC3)CC(=O)N(C(=O)Nc3ccc(C)c(Cl)c3)[C@@H]2c2ccc(OC)cc2)cc1,·,–,·,9.5,20,–,–
CC(C)(C)c1ccc(C(=O)Nc2cc(Cl)ccc2-c2nn[nH]n2)cc1,·,–,·,–,–,·,·
Cc1ccc(NC(=O)c2cccs2)cc1,–,–,–,–,–,·,·

# From PubChem BioAssay
